# Screens as filed in PubChem BioAssay.
# A selection: hits, their analogues and other compounds. The true share with any hit is near 10%.
# Lamin A splicing – qHTS Assay for Modulators of Lamin A Splicing. HeLa LMNA splicing GFP/RFP minigene ratio, 48 h. Potency, µM (highest dose often 46.1 µM), inactives show at the highest dose ratio change, negative = inhibition, hits mostly inhibitors. 200,000 compounds, 0.01% hits; active means well fitted inhibition curve with a large enough effect in the signal ratio, with a control signal flat, not every such curve was filed as active; inconclusive means small, poorly fitted or top-dose-only effect, or effect the other way, or a change in a side signal; the % refers to the signal ratio; further: potency means the concentration at half of the fitted maximal effect
#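 Read-out is the ratio of GFP to DsRed2 object intensity, acquired by 488 nm laser-scanning cytometry on HeLa lamin A-EGFP minigene reporter cells. Compound incubation 48 hrs at 37 °C in Opti-MEM with 2% FBS; DMSO 0.5% final.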
# HPGD block – qHTS Assay for Inhibitors of HPGD (15-Hydroxyprostaglandin Dehydrogenase) | 15-hydroxyprostaglandin dehydrogenase [NAD(+)] (Homo sapiens), P15428 | purified HPGD, NADH fluorescence kinetic, PGE2 substrate | Potency, µM, inactives show top-dose activity change, negative = inhibition, usual class: inhibitors | 150,000 compounds, 4.3% hits | AID 894, 2007; further: potency means the concentration at half of the fitted maximal effect
#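 20 nM HPGD preincubated 15 min at room temperature with compound in 50 mM Tris-HCl pH 8, 0.01% Tween 20. Started with 1 mM NAD+ and 30 uM prostaglandin E2; NADH fluorescence (360/450 nm) read 5 times over 30-s intervals, last minus first.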
# PNC inhibitor – High Content Assay for Compounds that inhibit the Assembly of the Perinucleolar Compartment | PC3M PTB-GFP, PNC prevalence imaging, 16 h; active compounds read low | AID 2417, 2010 | 140,000 compounds, 3.1% hits | activity change (PNC), negative = inhibition, % at 10 µM;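 active means readout at or below -70, meaning at least 70% loss of cells showing the perinucleolar compartment, a nuclear body marking cancer cells; inconclusive means readout between -30 and a set limit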;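 further: plate controls were DMSO wells for no effect and camptothecin positive control wells for full effect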
#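 PC3M cells stably expressing PTB-GFP, 750–1000 cells/well, treated 16 h at 37 °C with compound (23 nl of library stock), in duplicate. After paraformaldehyde fixation and Hoechst stain, imaged at 20x; PNC prevalence scored by image analysis.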
# ALDH1A1 block – qHTS Assay for Inhibitors of Aldehyde Dehydrogenase 1 (ALDH1A1); Aldehyde dehydrogenase 1A1 (Homo sapiens), P00352; Purified ALDH1A1, NADH fluorescence, propionaldehyde substrate; Potency, µM (titrated, usually from 75.3 µM), inactives show at the top dose activity, negative = inhibition, hits mostly inhibitors; 220,000 compounds, 7.3% hits; AID 1030, 2008;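 further: potency means the concentration at half of the fitted maximal effect; plate controls were no enzyme wells and a reference inhibitor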
# ALOX12 inhib – qHTS Assay for Inhibitors of 12-hLO (12-human lipoxygenase). Polyunsaturated fatty acid lipoxygenase ALOX12 (Homo sapiens), P18054. purified 12-hLO, xylenol orange hydroperoxide absorbance. Potency, µM (top dose mostly 57.1 µM), inactives show at the top dose activity change, negative = inhibition, hits mostly inhibitors. 150,000 compounds, 0.12% hits. AID 1452, 2008; active means well fitted inhibition curve with a large enough effect; inconclusive means small, poorly fitted or top-dose-only effect; further: potency means the concentration at half of the fitted maximal effect; nearly all actives have a fitted effect of over 55% in size
# Target sequence (P18054 whole entry, looked up): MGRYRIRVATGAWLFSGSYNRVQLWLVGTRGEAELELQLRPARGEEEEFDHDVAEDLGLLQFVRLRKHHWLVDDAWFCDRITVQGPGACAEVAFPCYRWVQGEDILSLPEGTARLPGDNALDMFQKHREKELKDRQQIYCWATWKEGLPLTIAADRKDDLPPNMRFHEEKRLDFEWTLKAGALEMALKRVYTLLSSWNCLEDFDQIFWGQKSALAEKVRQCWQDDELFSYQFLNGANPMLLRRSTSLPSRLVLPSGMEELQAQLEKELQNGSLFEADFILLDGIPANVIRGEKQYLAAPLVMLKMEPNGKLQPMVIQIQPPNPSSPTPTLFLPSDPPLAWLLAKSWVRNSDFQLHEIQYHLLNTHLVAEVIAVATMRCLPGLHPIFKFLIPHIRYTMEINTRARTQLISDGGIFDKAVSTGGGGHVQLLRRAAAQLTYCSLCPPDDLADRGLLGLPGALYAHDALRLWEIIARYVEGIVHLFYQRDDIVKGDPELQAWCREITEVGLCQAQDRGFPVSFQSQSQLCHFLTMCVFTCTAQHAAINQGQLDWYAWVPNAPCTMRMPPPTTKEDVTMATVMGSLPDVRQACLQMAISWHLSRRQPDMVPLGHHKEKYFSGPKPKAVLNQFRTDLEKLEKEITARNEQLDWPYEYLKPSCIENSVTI
#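 Xylenol orange chromogenic assay: hydroperoxide from 12hLO oxidises Fe(II), giving red-shifted Fe(III)-XO absorbance. Conditions: 150 nM enzyme, 40 uM arachidonic acid, 25 mM Hepes pH 7.0, 0.01% Triton X-100, 30 min, room temperature.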
# The depositor's hits bear a star; ? = inconclusive; . = no result shown; ! = not active in a repeat; [ ] = remark or other dose. Unless noted, the call rests on the fitted dose curve; in most records, active means well fitted inhibition curve with a large enough effect (not every such curve was filed as active); inconclusive means small, poorly fitted or top-dose-only effect, or another doubt; inactive means no such curve, though single readings can be large or run the other way. Unless noted, on the % scale 0 is the no-effect control and ±100 the full control effect.
SMILES,Lamin A splicing,HPGD block,PNC inhibitor,ALDH1A1 block,ALOX12 inhib
Cc1ccccc1-c1ccc2ncnc(N3CCNCC3)c2c1,15.3%,.,.,?,.
Cc1cc(C(=O)N/N=C/C=C/c2ccccc2[N+](=O)[O-])c(C)o1,?,.,.,5.62µM*,.
COc1cccc(NC(=O)CSc2nc(=O)n(Cc3cccnc3)c3c2CCC3)c1,5.3%[46 µM],.,.,.,.
COC(=O)c1c(N2C(=O)CC(Sc3ccccc3C(=O)O)C2=O)sc(C)c1C (configuration not stated),.,.,.,-1.3%,.
CCOc1ccc2nc(SCC(=O)N3CCCc4ccccc43)sc2c1,17.8%,-10.6%,?,3.5%,-2.1%
Cc1nc2cc(Nc3ccncc3)ccc2s1,-13.4%[46 µM],.,.,15.4%,.
CCNc1nc(Oc2ccc(=O)n(-c3ccccc3)n2)nc(N(C)C)n1,3.8%,-6.2%,62.5,1.0%,2.4%
O=C(CSc1ncccn1)NCc1cccc(Cl)c1,.,.,.,13.8%,.
C=CCN1C(=O)/C(=c2\sc3nc(=O)c(Cc4ccccc4)nn3c2=O)c2ccccc21,?,.,.,3.55µM*,.
c1ccc(-n2nnnc2SCc2cccc(CSc3nnnn3-c3ccccc3)n2)cc1,?,-7.2%,26.1,1.58µM*,-2.3%
CC1CN(CCc2ccccc2)c2nc3c(c(=O)[nH]c(=O)n3C)n2C1 (configuration not stated),?,-6.0%,28.3,-14.4%,-6.8%
O=C(COc1ccccc1-c1ccccc1)N/N=C/c1ccncc1,?,.,.,-7.8%,.
CCOc1ccc(-n2c(C)cc(/C=N/NC(=O)C(N)=O)c2C)cc1,-10.1%[46 µM],.,.,?,.
N#Cc1cccc(-c2nc(NCc3cccs3)c3ccccc3n2)c1,?,.,.,2.2%,.
CCOc1ccc(S(=O)(=O)N(CC(=O)N/N=C/c2ccc(-c3ccc([N+](=O)[O-])cc3)o2)c2ccccc2)cc1,15.6%,-21.3%,47.0,25.1µM*,-18.6%
CC1=C(C(=O)Nc2ccccc2)C(c2ccco2)C(C#N)=C(SCC(=O)Nc2cccc(C)c2C)N1 (configuration not stated),-0.5%,?,-82.4*,?,-1.4%
O=C(CSc1nc2ccc(Nc3nc(N4CCOCC4)nc(N4CCOCC4)n3)cc2s1)N1CCOCC1,-7.6%,22.4µM*,-1.6,3.6%,-4.3%
COc1nccnc1NS(=O)(=O)c1ccc(NC(=S)NC(=O)c2ccccc2F)cc1,-17.8%,-7.6%,-5.2,?,-21.9%
CC1=NN(c2ccccc2)C(=O)/C1=C\N1CC(C)OC(C)C1 (configuration not stated),13.1%,-1.9%,33.3,25.1µM*,0.1%
Cc1ccc(NC(=S)/N=C(\N)Nc2nc(C)c3ccccc3n2)cc1C,?,-27.4%,-5.7,4.3%,5.62µM*
CN1CCN(Cc2nc3ccccc3c(=O)n2CC#N)CC1,.,.,.,1.9%,.
CCOC(=O)N1CCN(C(=O)CN(c2cccc(C)c2)S(=O)(=O)c2ccc(C)cc2)CC1,14.3%,-3.3%,54.4,?,-9.3%
Cc1nc(N2N=C3/C(=C/c4ccc(F)cc4)CCCC3C2c2ccc(F)cc2)sc1C(=O)N(C)C (configuration not stated),-0.4%,?,-29.2,?,-16.3%
O=C(c1ccncc1)N1CCC2(CCCN(c3ccccc3)C2)CC1,.,-9.2%,.,-9.0%,0.6%
CCOC(=O)CSc1nnc(-c2cccs2)n1-c1ccccc1,3.1%,28.2µM*,4.6,?,-0.2%
SMILES,Lamin A splicing,HPGD block,PNC inhibitor,ALDH1A1 block,ALOX12 inhib
CCc1nn2c(=O)cc(COC(=O)c3cccc(NC(=O)c4ccccc4C)c3)nc2s1,-5.0%[46 µM],.,.,.,.
O=C(NC1CCCCC1)C1Cc2ccccc2CN1S(=O)(=O)c1ccc(F)cc1 (configuration not stated),-7.4%,-16.6%,-100.0*,4.7%,5.1%
COc1c2occc2c(OC)c2c(=O)cc(C)oc12,?,28.2µM*!,19.7,0.7%,-0.9%
CC(C)N(CC(=O)Nc1ccc(Cl)cc1C(F)(F)F)C(=O)CCl,-17.8%[46 µM],.,.,1.78µM*,.
O=C(Nc1ccc(Cl)cc1)N1CCCN(Cc2ccc(F)cc2)C1,3.2%,25.1µM*,-15.4,3.7%,-3.7%
CNc1ccccc1C(C)(C)c1cc(-c2ccco2)n[nH]1,?,-4.1%,12.0,7.94µM*,-27.3%
CCN(CC)c1ccc(C2=NNC(=O)CC2C)cc1[N+](=O)[O-] (configuration not stated),?,-13.6%,37.8,12.6µM*,-1.6%
CCN1C(=O)S/C(=C\c2ccc(N3CCOCC3)cc2C)C1=O,5.5%,.,-29.4,-14.8%,-6.1%
O=C(Cn1c(-c2cccs2)cc2ccccc21)N1CCN(c2ccc(F)cc2)CC1,2.0%[46 µM],.,.,.,.
COC(=O)c1ccc(C(NC(=O)OCc2ccccc2)/C(=C/[C@@H](C)C(=O)NCCc2c[nH]c3ccccc23)c2cccnc2)cc1 (some centres not stated),.,-9.6%,.,-4.6%,-2.4%
Cn1c(=O)cc(SCC(=O)NCC2CCCO2)c2ccccc21 (configuration not stated),4.9%,.,-7.9,12.6µM*,-4.7%
CC(=O)C1=C(O)C(=O)N(CCC(=O)O)C1c1cccc(F)c1 (configuration not stated),-0.4%,25.1µM*,?,-9.4%,6.6%
C=CCN1C(=O)C(O)(CC(=O)c2ccc(N)cc2)c2ccccc21 (configuration not stated),11.6%,-12.6%,9.0,5.62µM*,-0.8%
CCOC(=O)c1c(NC(=O)c2ccco2)sc2c1CCCCC2,11.0%,?,-26.0,?,-7.3%
COC(=O)Cc1[nH]nc2c1C1(C(=O)N(Cc3ccc(Cl)cc3)c3ccccc31)C(C#N)=C(N)O2 (configuration not stated),8.2%,-4.1%,4.3,?,-13.2%
COc1ccc(-c2nnc(SCC(=O)NC(=O)NCc3ccco3)o2)cc1,3.7%,20µM*,-6.0,22.4µM*,0.8%
CCOC(=O)c1ccc(NC(=O)CC(C)n2nc(C)cc2C)cc1 (configuration not stated),4.7%[46 µM],.,.,.,.
COc1ccc(S(=O)(=O)Oc2ccc3c(c2)O/C(=C\c2cccnc2)C3=O)cc1,-2.7%,15.8µM*,-6.6,7.94µM*,-3.6%
Cc1cc(OC(=O)c2c(C)cc(O)cc2O)cc(O)c1C(=O)O,.,15.8µM*,.,-12.6%,-11.4%
COCCn1c(=NC(=O)c2ccc3c(c2)OCCO3)sc2cc(C(=O)OC)ccc21,-1.6%[46 µM],.,.,.,.
O=S(=O)(c1cnc[nH]1)N1CCc2ccccc21,8.5%,-0.5%,-2.4,20µM*,-11.8%
Cc1cc(C)cc(OCc2nnc(SCC(=O)c3ccccc3)o2)c1,-10.9%,28.2µM*,26.8,-11.0%,2.6%
O=C(NCC1CCCO1)c1ccc(COc2ccc(Br)cc2)cc1 (configuration not stated),?,7.08µM*,-19.2,?,3.0%
CCn1cc(C(=O)N2CCN(c3ccc([N+](=O)[O-])cc3)CC2)c(=O)c2ccc(C)nc21,?,.,.,25.1µM*,.
O=C(CSCc1ccccc1)NCc1ccc2c(c1)OCO2,11.8%,20µM*,32.4,?,-4.7%
COc1ccc(OC)c(C2C(C#N)=C(N)Oc3c2c(C)nn3-c2cccc(Cl)c2)c1 (configuration not stated),?,-24.7%,-15.9,?,-18.6%
